Source: PubChem BioAssay (Sanford-Burnham Center for Chemical Genomics)
tim23-1 inh = tim23-1 yeast growth inhibition; inhibition, % at 20 µM; AID 463212; 330,000 tested, 1.3% active; S. cerevisiae tim23-1 growth, BacTiter-Glo luminescence, 24 h;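 active = growth inhibition of the mutant yeast at or above 50%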;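 note: temperature-sensitive mutant grown at 25 °C; plate controls were DMSO-treated mutant yeast for no effect and medium wells lacking yeast for full effect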
NLRP3 yeast inh = NALP3 inhibition in yeast | Yeast reconstituted NLRP3/ASC/caspase-1, beta-gal luminescence, 24 h | inhibition, % at 10 µM | 330,000 tested, 0.39% active | AID 2825;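 active = inhibition of 50% or more; inactive = inhibition below 50%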;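 note: plate controls were induced DMSO wells for no effect and uninduced yeast grown without galactose for full effect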
NALP1 yeast inh = blocks the NALP1 inflammasome reconstituted in yeast; S. cerevisiae NALP1/ASC/caspase-1 growth, X-gal OD620, 72 h; inhibition, % at 10 µM; 280,000 tested, 0.61% active; in the data active = inhibition mostly above about 24%, no sharp cut-off; inactive = mostly below about 32%
tim10-1 inh = growth inhibitors of tim10-1 mutant yeast | S. cerevisiae tim10-1 ts strain growth, BacTiter-Glo, 24 h | inhibition, % at 20 µM | 330,000 tested, 2.2% active;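 active = inhibition of at least 40%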;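 note: mutant grown at 25 °C; 0% = DMSO wells with yeast and 100% = wells holding no yeast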
TIM10 inh = growth inhibitors of TIM10 yeast strain; inhibition, % at 10 µM; 330,000 tested, 1.4% active; S. cerevisiae TIM10 strain growth, BacTiter-Glo luminescence, 24 h;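 active = inhibition of 40% or more at the single tested concentration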;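 note: wild-type TIM10 isogenic control strain grown at permissive 25 °C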
tim10 confirm = TIM10 yeast growth inhibition, confirmed. shares compounds with TIM10 inh. inhibition, % at 10 µM. AID 463215. 4,600 tested, 63% active. S. cerevisiae tim10 strain growth, BacTiter-Glo luminescence, 24 h;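 active = inhibition of yeast growth at or above a set limit in either of two replicates at 10 µM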;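 note: this counterscreen used the strain with wild-type TIM10; 0% = yeast with DMSO and 100% = medium wells lacking yeast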
Starred values were filed as active, the others as inactive. Shown are actives, neighbours in structure and some others; about 4% of the full set was active somewhere.

O=C(Nc1ccccn1)c1cccc(S(=O)(=O)N2CCc3ccccc3C2)c1 was read as tim23-1 inh 21, NLRP3 yeast inh 13, tim10-1 inh 17 and TIM10 inh 29.
COc1ccc(/C=N/N2CCOCC2)cc1COc1ccc(Cl)cc1 was read as tim23-1 inh 16, NLRP3 yeast inh 35, NALP1 yeast inh 45, tim10-1 inh 0 and TIM10 inh 6.
For c1csc(C2C3=C(Nc4ncnn42)c2ccccc2OC3)c1 (stereo not drawn) the results were tim23-1 inh 33, NLRP3 yeast inh -4, NALP1 yeast inh -2, tim10-1 inh 33, TIM10 inh 43* and tim10 confirm 15.
Cc1nn(-c2ccc(F)cc2F)c(=O)c2noc(C)c12 was read as tim23-1 inh 6, NLRP3 yeast inh 21, NALP1 yeast inh 28, tim10-1 inh -14 and TIM10 inh -14.
Screening Cc1ccc(C(=O)N2CC3(C(C)C)CN(C(=O)c4ccc(C)cc4)CC(C(C)C)(C2)C3=O)cc1 returned tim23-1 inh 20, NLRP3 yeast inh 8, NALP1 yeast inh 0, tim10-1 inh 38, TIM10 inh 44* and tim10 confirm 5.
Screening Cc1nc2ccc(NS(=O)(=O)c3cccc([N+](=O)[O-])c3)cc2s1 returned tim23-1 inh 10, NLRP3 yeast inh -5, tim10-1 inh 13 and TIM10 inh 5.
`CCn1c(C)nc2cc(C(=O)NNC(=O)CCC3CCCCC3)ccc21` gave tim23-1 inh 10, NLRP3 yeast inh 1, NALP1 yeast inh 6, tim10-1 inh 1 and TIM10 inh -5.
Screening Cc1cccc(OC(C)C(=O)N2CCN(Cc3ccc4c(c3)OCO4)CC2)c1 (stereo not drawn) returned tim23-1 inh 10, NLRP3 yeast inh 15, NALP1 yeast inh 9, tim10-1 inh 10 and TIM10 inh 2.
`CS(=O)(=O)N1CCn2c1nc1ccccc12` gave tim23-1 inh 5, NLRP3 yeast inh -11, NALP1 yeast inh 14, tim10-1 inh -1 and TIM10 inh 2.
For S=C(Nc1ccccn1)Nc1ccccc1Cl the results were tim23-1 inh 28, NLRP3 yeast inh 49, NALP1 yeast inh 18, tim10-1 inh 6 and TIM10 inh 27.
For CCN1C(=O)C(CC(=O)Nc2ccc(OC)cc2)N(CCc2ccc(F)cc2)C1=S (stereo not drawn) the results were tim23-1 inh 42, NLRP3 yeast inh 4, NALP1 yeast inh 12, tim10-1 inh 38, TIM10 inh 42* and tim10 confirm 26.
For COc1ccc(CCn2c(C)cc(C(=O)CCl)c2C)cc1OC the results were tim23-1 inh 48, NLRP3 yeast inh -32, NALP1 yeast inh -19, tim10-1 inh -3, TIM10 inh 42* and tim10 confirm 44*.
Screening CC(C)COc1ccc(C(=O)OCCN2CCCCC2)cc1 returned tim23-1 inh -9, NLRP3 yeast inh 12, NALP1 yeast inh 18, tim10-1 inh -3 and TIM10 inh -1.
`COc1ccc(CSCCNC(=S)Nc2ccccc2)cc1Cl` gave tim23-1 inh 38, NLRP3 yeast inh 27, NALP1 yeast inh -8, tim10-1 inh 24 and TIM10 inh 28.
Screening O=C(Oc1ccc2[nH]cc(CCN3C(=O)c4ccccc4C3=O)c2c1)c1ccco1 returned tim23-1 inh 30, NLRP3 yeast inh 24, NALP1 yeast inh 28, tim10-1 inh 31, TIM10 inh 43* and tim10 confirm 39*.
Screening C/C(=N\NC(=S)Nc1ccc(F)cc1)c1ccc2c(c1)OCCO2 returned tim23-1 inh 38, NLRP3 yeast inh 22, NALP1 yeast inh 4, tim10-1 inh 35, TIM10 inh 44* and tim10 confirm 51*.
For COC(=O)C1CCN(c2ccc(C(N)=O)cc2[N+](=O)[O-])CC1 the results were tim23-1 inh 16, NLRP3 yeast inh 13, NALP1 yeast inh 15, tim10-1 inh 16 and TIM10 inh 14.
`C/C(=N\Nc1ccc(S(=O)(=O)N2CCOCC2)cc1[N+](=O)[O-])C(C)C` gave tim23-1 inh -14, NLRP3 yeast inh 11, NALP1 yeast inh 1, tim10-1 inh -9 and TIM10 inh -11.
For O=C(COc1ccc(-c2nnc(N3CCCCC3)c3ccccc23)cc1)N1CCCCC1 the results were tim23-1 inh 41, NLRP3 yeast inh -9, NALP1 yeast inh -62, tim10-1 inh 37, TIM10 inh 42* and tim10 confirm 31.
For Cc1ccccc1C(=O)N1CCC(C(=O)Nc2cc(C(F)(F)F)ccc2N2CCCC2)CC1 the results were tim23-1 inh -9, NLRP3 yeast inh 9, tim10-1 inh -1 and TIM10 inh 6.
`c1ccc(-c2nnc3sc(CN4CCc5ccccc54)cn23)cc1` gave tim23-1 inh 47, NLRP3 yeast inh 12, NALP1 yeast inh 11, tim10-1 inh 12, TIM10 inh 42* and tim10 confirm 22.
NNc1nc(Nc2ccc([N+](=O)[O-])cc2)nc(N2CCCCCC2)n1 was read as tim23-1 inh 42, NLRP3 yeast inh 24, NALP1 yeast inh 12, tim10-1 inh 33, TIM10 inh 97* and tim10 confirm 25.
Screening CCOc1ccccc1Oc1coc2cc(OCC(=O)O)ccc2c1=O returned tim23-1 inh 5, NLRP3 yeast inh -4, NALP1 yeast inh 18, tim10-1 inh 4 and TIM10 inh -15.
For C/C(=N\NC(=S)Nc1ccccc1C)c1cc2ccccc2o1 the results were tim23-1 inh 33, NLRP3 yeast inh 29, tim10-1 inh 25, TIM10 inh 42* and tim10 confirm 22.
For Cc1cc(C(=O)Nc2nncs2)oc1C the results were tim23-1 inh 5, NLRP3 yeast inh 39, NALP1 yeast inh 14, tim10-1 inh -20 and TIM10 inh -4.
O=C(NCc1cccc(C(F)(F)F)c1)c1ccc2c(c1)OCCO2 was read as tim23-1 inh 18, NLRP3 yeast inh 16, NALP1 yeast inh 8, tim10-1 inh -1 and TIM10 inh 0.
COc1ccc(OCC(O)Cn2cnc(-c3ccc(Br)cc3)c2)cc1 (stereo not drawn) was read as tim23-1 inh 7, NLRP3 yeast inh 37, NALP1 yeast inh 1, tim10-1 inh 7, TIM10 inh 52* and tim10 confirm -23.
Screening COc1ccc(OC)c(/C=C/C(=O)OCC(=O)NCc2cccs2)c1 returned tim23-1 inh 22, NLRP3 yeast inh 23, tim10-1 inh 21, TIM10 inh 41* and tim10 confirm 5.
For COCCN(C(=O)C1=COCCO1)c1c(N)n(Cc2ccccc2)c(=O)[nH]c1=O the results were tim23-1 inh 8, NLRP3 yeast inh 14, NALP1 yeast inh 2, tim10-1 inh 1 and TIM10 inh 5.
Screening COc1ccc(S(=O)(=O)N2CCC(NC(=O)C3CCCCC3)CC2)cc1 returned tim23-1 inh 16, NLRP3 yeast inh 22, NALP1 yeast inh 2, tim10-1 inh 3 and TIM10 inh 0.
